In PubChem BioAssay AID1863 (Southern Research Specialized Biocontainment Screening …, 2009):
Out of some 300,000 compounds screened, about 480 (0.16%) were called active.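 The calls were made as follows: active = inhibition over 29.93%, a cutoff 3 SD above the screen mean, later confirmed by dose response; inconclusive = inhibition over 29.93% but no dose response follow-up; inactive = inhibition at most 29.93% or unconfirmed.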 A selection follows. Measured potencies and affinities stand elsewhere.

Test: PhoP-dependent GFP reporter repression – Salmonella Typhimurium, primary screen (AID 1863);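 also: 0% = low Mg2+ inducing control and 100% = high Mg2+ repressing control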
Settings: S. Typhimurium PhoP-regulated promoter GFP reporter, 4 h; at 50 µM; hits give high values

inhibition, inactive:
Cc1cc2oc(C(=O)Nc3ccc(S(N)(=O)=O)cc3)c(C)c2cc1Cl 0.34%
COC(=O)c1ccc(Nc2c([N+](=O)[O-])ccc3nonc23)cc1 -2.08%
Cc1ccc(S(=O)(=O)N(C)C)cc1NC(=O)COC(=O)COc1ccc2c(c1)CCC2 -2.74%
Cc1cc(Nc2ccccc2O)c2ccccc2n1 8.86%
Cc1cccc(Nc2nc3ccccc3s2)c1C 6.62%
Cc1cc(Nc2ccccc2)nc2cc(O)ccc12 60.3%
Cc1cc(N2CCC(C)CC2)nc2cccc(O)c12 11.4%
CCOc1ccc(NC(=O)CSc2nc3cccnc3n2CCOC)cc1 8.6%
O=C(NC(=S)N1CCN(C/C=C/c2ccccc2)CC1)c1cccnc1 -1.23%
Cc1cc(C)n(-c2nc(NCCO)c3c4c(sc3n2)CCCC4)n1 1.98%
Cc1cc(C)n(-c2nc(NCCCN(C)C)c3c4c(sc3n2)CCCC4)n1 -3.42%
Cn1cc(C(=O)NCc2cccnc2)c(=O)c2cc(S(=O)(=O)N3CCCCCC3)ccc21 1.24%
CS(=O)(=O)N(Cc1ccc(C(=O)NCCSCc2ccco2)cc1)c1ccccc1 -4.62%
Cc1cccc(N2CCN(C(=O)c3ccnn3C)CC2)c1C 0.84%
COCCNCC(O)CON=C1c2ccccc2-c2ccccc21 (centres undefined) -2.34%
CC(C)(C)NCC(O)CON=C1c2ccccc2-c2ccccc21 (centres undefined) -0.28%
Cc1n[nH]c(=S)n1-c1cccc(Cl)c1 -6.91%
CCN(CC)CCCNC(=O)c1cn(CC)c2cc(N3CCN(C(=O)c4ccco4)CC3)c(F)cc2c1=O 14.4%
CCN(CC)CCNC(=O)c1cn(CC)c2cc(N3CCN(C)CC3)c(F)cc2c1=O 25.1%
CCn1cc(C(=O)NCc2ccc3c(c2)OCO3)c(=O)c2cc(F)c(N3CCN(C)CC3)cc21 6.63%
CC1(C)S/C(=N/N=C/c2cccs2)NC1=O 0.99%
Cc1ccc(C)c(N2CCN(c3ccc([N+](=O)[O-])cn3)CC2)c1 1.13%
Cn1c(CNC(=O)c2ccc3c(c2)OCO3)nnc1SCC(=O)Nc1ccc(F)cc1 2.02%
COc1ccc(Br)cc1CN(C)C(=O)c1ccccc1OCc1c(C)noc1C -8.01%
Cc1ccc(N(CC(=O)NC2CCCCC2)S(=O)(=O)c2c(C)noc2C)cc1 6.34%
CC(O)CNCCNCc1c(OCc2ccccc2)ccc2ccccc12 (centres undefined) 32.8%
CC(C)(CO)NCc1c(OCc2ccc(Cl)cc2)ccc2ccccc12 -7.49%
COc1ccc(S(=O)(=O)N2CCC(NC(=O)C3CCCCC3)CC2)cc1 4.35%
Cc1ccc(-c2ccc(=O)n(CC(=O)NCc3ccco3)n2)cc1 6.56%
COc1ccc(NC(=O)C2CCN(S(=O)(=O)c3ccc(OC)c(OC)c3)CC2)c(OC)c1 5.61%
CCOC(=O)c1cnc(-c2ccccc2O)nc1Cl 3.92%
CCOC(=O)C(=O)Nc1ccccc1C(=O)OCC 9.09%
C[C@@H]1CC=C[C@H]2[C@H]1C(=O)N(Cc1ccccc1)[C@H]2c1ccc(-c2ccc(F)cc2)cc1F -3.92%
Cc1cc(C)c2[nH]c(=O)c(C(c3nnnn3CC3CCCO3)N3CCCC(C)C3)cc2c1 (centres undefined) -1.81%
O=[N+]([O-])c1ccc(CSc2nc3ccccc3o2)cc1 8.78%
O=[N+]([O-])c1ccc(Cl)cc1Sc1nc2ccccc2o1 0.44%
O=S(=O)(Nc1nccs1)c1cnc(Cl)c(Br)c1 -2.83%
Cc1cc(C(=O)CN2C(=O)NC3(CCCc4ccccc43)C2=O)c(C)n1Cc1cccs1 (centres undefined) 8.89%
CSCCC(NC(=O)c1cccc([N+](=O)[O-])c1)C(=O)OCC(=O)N1CCCC1=O (centres undefined) 1.97%
CCN=C1SC(CC(=O)NC2CCCCC2)C(=O)N1CC (centres undefined) 8.13%
Cc1ccc(-c2c[n+](Cc3ccc(Cl)cc3)c3n2CCC3)cc1 -4.34%
Clc1ccc(-c2c[n+](Cc3cccc(Cl)c3)c3n2CCC3)cc1 5.53%
Clc1ccc(C[n+]2cc(-c3ccccc3)n3c2CCCCC3)c(Cl)c1 8.08%
Cc1ccc(C[n+]2cc(-c3ccc(Cl)cc3)n3c2CCC3)cc1 31.5%
COC(=O)C(C)(C(=O)OC)c1ccc(C(F)(F)F)cc1[N+](=O)[O-] -5.58%
C=CCN1C(=O)C(CC(=O)Nc2ccc(OCC)cc2)N(Cc2ccccn2)C1=S (centres undefined) -2.55%
Cc1ccc(NC(=S)N2CCOCC2)c(C)c1 -0.67%
CN1C(=O)C(O)(CC(=O)c2cccs2)c2ccccc21 (centres undefined) -3.39%
O=C1C(=O)N(CC2CCCO2)C(c2ccccc2[N+](=O)[O-])/C1=C(/O)c1ccccc1 (centres undefined) 2.01%
CC1(C)CC(=O)C2=C(C1)OC(c1ccncc1)C(C#N)=C2N (centres undefined) -4.82%
O=C(NC1CCCCC1)C1CCN(c2cnccn2)CC1 17.7%
O=C(NC(Cc1ccccc1)C(=O)NCc1ccccn1)c1ccco1 (centres undefined) 1.32%
CCn1c(N)nc2ccccc21 5.85%
Cc1ccc(Cn2c(N)nc3ccccc32)cc1 11.5%
Nc1nc2ccccc2n1CCOc1ccc(Cl)cc1 11.6%
Nc1nc2ccccc2n1CCOc1ccc(F)cc1 10.1%
CC(NC(=O)c1ccco1)C(=O)OCC(=O)c1ccc(Cl)s1 (centres undefined) -10.8%
CN1C(C(=O)Nc2ncccn2)=C(O)c2ccccc2S1(=O)=O 5.72%
COc1cc(C(=O)NCc2nnc(SCC(=O)Nc3cc(C)on3)o2)cc(OC)c1OC -1.06%
CCOC(CNC(=O)Cn1nc(Cc2ccncc2)c2ccccc2c1=O)OCC 1.12%
COc1ccc(O)c(/C=N/Nc2nc3ccccc3[nH]2)c1 -9.48%
Cc1ccccc1/C=N/Nc1nc2ccccc2[nH]1 -7.4%
CCN(CC)c1ccc(/C=N/Nc2ccccc2)c(O)c1 7.3%
CCN(CC)c1ccc(/C=N/Nc2nc(C)cc(=O)[nH]2)c(O)c1 6.35%
